In the library only some 27% were active in any assay of this set; here they are far more common.
CYP2C9 act = human CYP2C9 activators, primary screen, biochemical, luminescence; Cytochrome P450 2C9 (Homo sapiens), P11712; recombinant CYP2C9, luciferin-H conversion; hits give high values; factor 1 = untreated enzyme, 0 = blocked; activation factor at 5 µM; 1.4% of 96,000 active; AID 1024, 2008;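 active = activation factor of 2 or more for CYP2C9 at a 5 µM dose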;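 note: 0 = sulfaphenazole-blocked wells and 1 = vehicle-only wells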
Target sequence (P11712 whole entry, looked up): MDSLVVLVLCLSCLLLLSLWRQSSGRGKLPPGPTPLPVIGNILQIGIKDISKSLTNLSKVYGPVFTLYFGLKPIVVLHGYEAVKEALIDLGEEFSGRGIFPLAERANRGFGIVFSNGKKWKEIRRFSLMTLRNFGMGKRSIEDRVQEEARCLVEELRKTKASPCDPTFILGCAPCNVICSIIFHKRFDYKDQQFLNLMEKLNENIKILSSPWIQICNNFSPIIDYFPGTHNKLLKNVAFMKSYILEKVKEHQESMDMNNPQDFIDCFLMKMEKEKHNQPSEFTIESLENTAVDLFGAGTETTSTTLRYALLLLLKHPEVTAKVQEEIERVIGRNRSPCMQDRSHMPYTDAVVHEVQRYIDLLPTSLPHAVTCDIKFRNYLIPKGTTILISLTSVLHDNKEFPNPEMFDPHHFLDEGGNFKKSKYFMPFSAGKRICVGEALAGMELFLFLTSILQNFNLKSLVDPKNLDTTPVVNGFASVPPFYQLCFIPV
sEH activator = soluble epoxide hydrolase activators, primary screen, biochemical, human sEH; AID 717, 2007; Bifunctional epoxide hydrolase 2 (Homo sapiens), P34913; activation, % at 2 µM; purified human sEH enzymatic activity, activator screen; 0.04% of 91,000 active; in the data active = activation above about 37%
sEH inhibitor = soluble epoxide hydrolase inhibitors, primary screen, biochemical, human sEH | Bifunctional epoxide hydrolase 2 (Homo sapiens), P34913 | recombinant human sEH enzymatic activity assay | inhibition, % at 2 µM | 0.34% of 91,000 active | AID 707, 2007; in the data active = inhibition above about 80%
CYP2C19 activ = human CYP2C19 activators, primary screen, biochemical, luminescence; recombinant CYP2C19, luciferin-H EGE luminescence; hits give high values; 0 = fully inhibited enzyme, 1 = untreated enzyme; Cytochrome P450 2C19 (Homo sapiens), P33261; 96,000 tested, under 10 active; AID 1025, 2008; activation factor at 5 µM;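 active = activation factor of at least 2 at 5 µM in the primary screen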;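 note: 0 = wells with 2.5 mM tranylcypromine and 1 = vehicle-only wells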
CYP2C19 inh = blockers of cytochrome P450 2C19 activity – biochemical, luminescence, ADME assay, primary screen. P33261. CYP2C19 Supersomes, luciferin-H EGE luminescence, 30 min. inhibition, % at 5 µM. 21% of 96,000 active. AID 778, 2007;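 active = CYP2C19 inhibition above a set limit at 5 µM in the primary screen, cut at about 50% in these data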;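 note: plate controls were negative control wells for no effect and 2.5 mM tranylcypromine positive control for full effect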
CYP2C9 inhib = blockers of cytochrome P450 2C9 activity – biochemical, luminescence, ADME assay, primary screen; CYP2C9 Supersomes, luciferin-H conversion; P11712; inhibition, % at 5 µM; 20% of 96,000 active; AID 777, 2007;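 active = blocking of liver enzyme CYP2C9 beyond about 50% at 5 µM, limit read from the data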
* = called active by the depositor; · = no result given; ! = repeats disagree.

SMILES	CYP2C9 act	sEH activator	sEH inhibitor	CYP2C19 activ	CYP2C19 inh	CYP2C9 inhib
O=c1cc(CSc2nnc(-c3ccco3)o2)c2ccccc2[nH]1	0.9	7.3	-8.7	0.9	7.8	8.9
CCn1c(SCC(=O)C(C)(C)C)nnc1-c1ccccc1OC	1	-33.4	31.4	0.8	18.1	-3.2
Cc1ccc2c(c1)c(C)c(C)n2CC(O)Cn1nc(C)cc1C (stereo not drawn)	0.2	·	·	0	96.6*	77.0*
CCn1c(SCc2nc3ccccc3[nH]2)nnc1-c1cccs1	0.7	2.0	-2.4	0	99.4*	32.8
Cn1nnnc1SCc1cn2cccnc2n1	1.2	-7.3	6.8	1.2	-15.6	-15.8
CCc1ccccc1NC1=NCC(=O)N1Cc1ccccc1	0.8	-14.6	16.0	0.6	43.6	15.2
O=C(CN(C(=O)CCC(=O)Nc1nccs1)c1ccc(F)c(Cl)c1)NCc1ccco1	0.7	·	·	0.2	76.0*	27.3
O=C(CN1CCC(n2nnc3cc(F)ccc32)CC1)NCCc1nc2ccccc2[nH]1	1	-4.8	3.8	1	-4.9	-2.6
Cc1nn(Cc2c(F)c(F)c(F)c(F)c2F)c(C)c1NC(=O)c1c([N+](=O)[O-])cnn1C	1	5.0	-3.0	0.8	16.3	1.9
CC(C)CCOC(=O)C1C(c2ccccc2)C(C(=O)O)C1c1ccccc1 (stereo not drawn)	0.8	6.3	-8.7	0.4	59.3*	22.8
COC(=O)CSc1nnc([C@H](Cc2ccccc2)NC(=O)OC(C)(C)C)o1	1	5.6	-8.5	0.9	12.1	2.2
Cc1cc(C)n(C(=O)CNC(=O)c2ccco2)n1	0.9	-1.2	1.3	0.9	14.2	14.7
CSc1nsc(/C=C/Nc2cccc(Cl)c2)c1C#N	0.3	-6.4	7.3	0.8	20.0	65.4*
CC1(C)Cc2c(cnn2-c2ccccc2)-c2c1c1ccccc1n2CC(O)CBr (stereo not drawn)	0.5	-8.4	11.7	0.5	52.6*	54.8*
CCOC(=O)NC(c1ccccc1)C1CCCCC1=O (stereo not drawn)	1	6.7	-6.0	0.6	37.7	4.3
O=C(NCC1CCCO1)C1CC(c2ccc(Cl)c(Cl)c2)=NO1 (stereo not drawn)	2.5*	1.5	3.9	1	1.1	-148.2
COC(=O)C1=C(C)NC2=C(C(=O)CCC2)C1c1cccs1 (stereo not drawn)	0.2	-18.2	18.1	0.2	79.1*	76.2*
COc1cccc(C(=O)NCC(=O)n2nc(C)cc2C)c1	1.2	-1.2	2.6	1.1	-6.4	-19.2
COc1ccc(C2CC(c3cccs3)=Nc3ccccc3S2)cc1 (stereo not drawn)	·	8.2	-6.7	·	·	·
COc1ccc(N=C2NC(=O)S/C2=C\c2ccc(N(C)C)cc2)cc1	0.1	3.0	-3.2	0.8	15.3	94.5*
COc1ccc(CNC(=O)C2CCCN2S(=O)(=O)c2ccc(Cl)cc2)cc1 (stereo not drawn)	·	5.8	-6.5	·	·	·
O=C(NCCc1cccc(Cl)c1)c1cccnc1	1	-22.5	22.6	0.6	40.4	-2.1
COc1ccc2c(c1OC)CN(C)CCc1cc3c(cc1C(O)C2)OCO3 (stereo not drawn)	1.2	·	·	0.2	79.5*	-22.7
CCC(=O)Nc1c2c(nn1-c1ccccc1C)CSC2	·	-5.2	8.7	·	·	·
COc1cccc(OC)c1-c1nn2c(-c3ccco3)nnc2s1	0.3	·	·	0.1	88.7*	68.2*
SMILES	CYP2C9 act	sEH activator	sEH inhibitor	CYP2C19 activ	CYP2C19 inh	CYP2C9 inhib
CCn1nc(C)cc1Nc1ccccc1	0.8	-3.1	3.2	1	1.2	15.9
Cc1ccccc1Nc1c(N)c(=O)oc2ccccc12	0.4	21.7	-25.4	0	95.6*	64.9*
Cc1onc(-c2c(F)cccc2Cl)c1C(=O)NCCCN1CCOCC1	0.8	-7.4	6.8	1	3.3	16.3
O=C1c2ccccc2C(=O)N1Cc1nc2ccccc2o1	1.2	16.9	-15.4	0.4	64.3*	-16.1
Cc1ccc(Nc2nc(N)nc(CN3CCN(Cc4ccc5c(c4)OCO5)CC3)n2)c(C)c1	0.6	8.9	-7.2	0.5	51.5*	38.5
O=C1CC(Nc2ccccc2)C(=O)N1Cc1ccccc1 (stereo not drawn)	0.8	6.3	-8.9	0.1	91.3*	24.4
Cc1cccc(N2CCN(C(=O)C3CCN(S(=O)(=O)c4cccc5cccnc45)CC3)CC2C)c1 (stereo not drawn)	1.3	-8.2	12.0	0.1	85.2*	-31.5
CCOC(=O)c1nn(-c2ccccc2F)c(-c2ccccc2)c1C(=O)c1ccccc1	0.6	-1.5	-1.2	0.7	26.9	36.0
CCCOc1ccc(C(=O)N2CCN(c3ccc(N)cc3Cl)CC2)cc1	0.2	4.1	-4.6	0.2	84.3*	80.4*
Cc1cc(Cl)ccc1NC(=O)CSc1nnc(-c2ccncc2)n1Cc1ccco1	0.1	-4.3	5.8	0.1	85.7*	89.6*
Cc1ccc(C(=O)CSc2ncnc3sc4c(c23)CCC(C)C4)cc1 (stereo not drawn)	·	7.8	-2.1	·	·	·
O=C1C(Cc2ccc(O)cc2)NC(=S)N1c1ccccc1 (stereo not drawn)	0.6	-5.4	5.8	0.4	56.9*	38.4
CCOC(=O)CNC(=O)Cn1cnc2ccc(S(=O)(=O)N3CCC(C)CC3)cc2c1=O	0.8	·	·	1.1	-8.8	22.8
CCCCN1C(=O)C(O)(CC(=O)c2c(C)n[nH]c2C)c2cc(Br)ccc21 (stereo not drawn)	0.7	13.0	-15.1	0.2	80.8*	29.8
COc1ccc(N2CCN(C(=O)CCc3ccc(S(=O)(=O)NCC(C)C)cc3)CC2)cc1	·	17.9	-14.2	·	·	·
Cc1cccc(-c2noc(CCCC(=O)N3CCOCC3)n2)c1	1.4	14.0	-11.8	0.5	52.1*	-35.6
O=C(CC(c1ccccc1)c1ccccc1)OCn1nnc2ccccc2c1=O	0.1	-9.1	10.4	0.2	84.8*	94.7*
CC(NC(=O)Nc1ccccc1O)(C(F)(F)F)C(F)(F)F	1	-4.8	4.7	0.7	27.4	-4.3
CC(C)[C@H](NC(=O)c1ccccc1)C(=O)OCC(=O)N1CCc2ccccc2C1	1.3	-5.8	7.8	1.1	-12.3	-33.3
CCOc1ccc(NC(=O)CN(C)CC(=O)NC2CCCc3ccccc32)cc1OCC (stereo not drawn)	0.1	18.8	-21.1	0.8	22.7	85.8*
O=C(c1cc2n(n1)C(C(F)(F)F)CC(c1ccco1)N2)N1CCN(c2ccccn2)CC1 (stereo not drawn)	0.6	·	·	1.1	-8.0	36.7
S=c1[nH]nc(Cc2cccc3ccccc23)n1-c1ccccc1	0.1	-4.0	4.3	0.5	47.2	90.4*
CCN1CCN(C(c2cc(OC)c(OC)c(OC)c2)c2nnnn2C(C)C)CC1 (stereo not drawn)	1.1	-3.4	5.0	0.9	7.2	-5.5
Cc1ccc2c(c1)N(C(=O)CSc1nncn1C)C(C)(C)c1ssc(=S)c1-2	0.5	19.0	-21.9	0.3	66.9*	48.3
CCC(=O)Nn1cnc2c(c1=O)C1(CCCCC1)Cc1ccccc1-2	1.1	-66.3	67.0	0.6	42.3	-8.7
